# Screens as filed in PubChem BioAssay.
# The list is not random: actives were taken first. Their share in the collection is about 0.75%.
# TCR act = Activators of T cell receptors: qHTS campaign | AID 504894, 2011 | Potency, µM (top dose mostly 9.22 µM), without a hit: at the highest dose activation of IL-2 secretion, hits mostly activators | 330,000 tested, under 10 active | primary human leukocytes, anti-CD3, IL-2 HTRF, 48 h; note: % of control where 0% means no effect
#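 HTRF read-out of IL-2 secretion: europium cryptate donor excited at 320nm, d2 acceptor emission at 665nm. Cells were primary human leukocytes incubated 48 hr with compounds and a-CD3 beads, supplying TCR signal only.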
# uPA surface inh = qHTS for Inhibitors of Cell Surface uPA Generation. cell surface uPA generation assay, qHTS. 0.31% of 330,000 active. Potency, µM (highest dose often 38.3 µM), for inactives: at the highest dose activity change, negative = inhibition, hits mostly inhibitors; active = well fitted inhibition curve with a large enough effect; inconclusive = small, poorly fitted or top-dose-only effect; inactive = no such curve, though single readings can be large or run the other way; tested in mouse RAW 264.7 cells; note: potency is the fitted concentration of half-maximal effect; % is set by controls: 0 for no effect and ±100 for the full control effect; nearly all actives have a fitted effect of over 55% in size
# PKM2 act = qHTS Assay for Activators of Human Muscle isoform 2 Pyruvate Kinase; Pyruvate kinase PKM (Homo sapiens), P14618; purified PKM2, Kinase-Glo ATP luminescence, activation; response scale: 0% is enzyme alone, no compound; AID 1631, 2009; 0.34% of 260,000 active; Potency, µM (series often up to 57.5 µM), for the others: at the top dose activation, actives largely listed as activators; note: potency is the fitted concentration of half-maximal effect; % is set by controls: 0 for no effect and ±100 for the full control effect; nearly all actives have a fitted effect of over 55% in size
# Target sequence (P14618 whole entry, looked up, canonical isoform): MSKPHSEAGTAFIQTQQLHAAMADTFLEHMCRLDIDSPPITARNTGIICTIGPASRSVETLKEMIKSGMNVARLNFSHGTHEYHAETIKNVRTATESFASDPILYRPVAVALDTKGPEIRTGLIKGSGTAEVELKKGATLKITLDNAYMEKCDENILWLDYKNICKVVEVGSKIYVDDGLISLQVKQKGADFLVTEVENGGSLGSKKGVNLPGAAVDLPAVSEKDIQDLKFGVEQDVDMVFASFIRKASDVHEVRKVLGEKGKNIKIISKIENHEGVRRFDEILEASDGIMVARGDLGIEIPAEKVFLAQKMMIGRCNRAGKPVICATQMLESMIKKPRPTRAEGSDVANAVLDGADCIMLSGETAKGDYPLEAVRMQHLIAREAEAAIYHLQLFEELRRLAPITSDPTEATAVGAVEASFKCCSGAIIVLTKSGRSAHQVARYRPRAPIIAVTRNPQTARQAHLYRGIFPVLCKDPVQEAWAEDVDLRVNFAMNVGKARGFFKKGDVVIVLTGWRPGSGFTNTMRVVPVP
#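 ATP formation by purified human PK-M2, quantified via coupled luciferase luminescence after 1 h at room temperature with 0.1 mM ADP and 0.5 mM PEP final.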
# TSHR antagonist = Antagonists of the Thyroid Stimulating Hormone Receptor: HTS campaign | Thyrotropin receptor (Homo sapiens), P16473 | TSHR-expressing cells, TSH-stimulated cAMP HTRF, 2 h; stronger effect = lower value | activity change, negative = inhibition, % at 11.5 µM | 0.2% of 330,000 active | AID 504810, 2011;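 active = activity change below a set negative limit, meaning inhibition stronger than a set level, cut at about -70% in these data; inconclusive = activity change between two set negative limits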; note: % is set by controls: 0 for no effect and ±100 for the full control effect
#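 Read-out is FRET at 665 nm (cryptate excitation 337 nm) from a cryptate-tagged anti-cAMP antibody, competed by cell cAMP against cAMP-d2. Compounds are tested on freshly harvested TSHR cells challenged with 4nM TSH (EC80) for 2 hours at 37 deg C.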
# Starred values were filed as active, the others as inactive; ? = inconclusive; / = no result shown; [ ] = remark or other dose. Unless noted, calls come from the whole dose curve; as a rule, active = well fitted curve in the direction sought with a large enough effect; inconclusive = small, poorly fitted or top-dose-only effect, or another doubt; inactive = no such curve, though single readings can be large; an effect the other way counts as inactive or inconclusive.
SMILES,TCR act,uPA surface inh,PKM2 act,TSHR antagonist
CSCSC1=C(C#N)C(c2ccccc2Cl)C(C(C)=O)=C(C)N1 (stereo not drawn),1%,-13%,1%,-80*
O=c1cc(-c2c(F)c(F)c(F)c(F)c2F)oc2c(F)c(F)c(F)c(F)c12,/,/,-5%,-76*
Cn1nnnc1Sc1ncnc2scc(Br)c12,4%,2.8µM*,/,9
CCOc1ccc(-n2nnc3c(=O)n(CC(=O)Nc4cc(C)on4)cnc32)cc1,-4%,-3%,16µM*,5
CCCCCSc1nnc(-c2ccccc2NC(C)=O)c(=O)[nH]1,7%,-2%,-8%,-2
CCCCn1cnc2c(SCc3ccc(Br)cc3)nc(N)nc21,0%,-1%,/,/
Cc1cccc2cc(C(c3nnnn3C(C)(C)C)N3CCN(C(=O)c4ccco4)CC3)c(=O)[nH]c12 (stereo not drawn),-4%,16%,30%,0
Cc1cccc(OCC(O)CN2C(C)(C)CC(O)CC2(C)C)c1 (stereo not drawn),2%,-1%,-16%,/
O=C1CN(S(=O)(=O)c2ccccc2)c2ccccc2N1,1%,1%,-15%,-21
CC(C)[C@@H](CO)NC(=O)c1ccc2c3n(nc2c1)-c1ccc(Cl)cc1CO3,-6%,-15%,0%,2
Cc1cccc(CC(=O)NCC(=O)NCc2cc(=O)n(C)c(=O)n2C)c1,8%,-4%,2%[0.46 µM],-90*
O=C(O)c1ccc2c(c1)C(=O)N([C@H](Cc1ccccc1)C(=O)O)C2=O,/,/,/,43
CCOC(=O)COc1cccc2c(=O)n(CC(N)=O)ccc12,-1%,0%,1%,18
Cn1c(CSCc2ccccc2Cl)n[nH]c1=S,-11%,-4%,18%,28
C(=Cc1c[nH]c2ccccc12)c1ccc2ccccc2n1,-3%,-11%,/,/
CCc1nnc(NC(=O)CCC(=O)N2CCN(Cc3ccc(OC)c(F)c3)CC2)s1,-1%,6%,0%,8
CCOC(=O)CSC1=C(C#N)C(c2ccccc2F)C(C(C)=O)=C(C)N1 (stereo not drawn),4%,6%,1%,-2
COc1ccc(C)cc1NC(=O)CCS(=O)(=O)c1ccc2c(c1)oc(=O)n2C,2%,12%,/,-7
N#Cc1c(-c2ccc(Cl)cc2)c(-c2ccc(Cl)cc2)nn(CCOC(=O)CCC(=O)O)c1=O,1%,-8%,/,/
O=C(/C=C/c1ccccc1)Nc1ccc(Br)cn1,-4%,1.6µM*,5%,-6
CC(=O)Oc1c(C)cc(Cl)cc1C(=O)Nc1ccc([N+](=O)[O-])cc1Cl,-6%[46.1 µM],?,-2%,-82*
COc1ccccc1NC(=O)C(C)Sc1nc2ccccc2c(=O)n1CC1CCCO1 (stereo not drawn),-4%,-2%,/,-14
O=S(=O)(NCCO)c1ccc2c(c1)Cc1cc(S(=O)(=O)NCCO)ccc1-2,5%,2%,/,10
Cc1ccc(C(=O)N2CCCCC2)cc1NC1=C(Cl)C(=O)N(Cc2ccccc2)C1=O,-2%,?,/,-14
CCOc1ccc(N(CC(=O)NCc2cccnc2)S(=O)(=O)c2ccc(F)cc2)cc1,3%,-1%,-7%,3
SMILES,TCR act,uPA surface inh,PKM2 act,TSHR antagonist
COc1cccc(CC(=O)Nc2cc(S(=O)(=O)N3CCOCC3)ccc2N2CCN(C)CC2)c1,11%,-3%,/,-12
O=C(Nc1ccc(C(=O)N2CCN(c3ccc(Cl)cc3)CC2)cc1)C1=CSCCO1,-1%,0%,/,0
CCOc1ccccc1NC(=O)c1nc(S(=O)(=O)Cc2ccccc2)ncc1Cl,-10%,3.2µM*,/,-75*
CCn1c(N)c(C(=O)NCc2ccc3c(c2)OCO3)sc1=S,-8%,3%,5µM*,5
Cc1ccc(O)c(N)c1,1%,2.8µM*,/,9
COc1ccccc1NC(=O)N(Cc1ccco1)Cc1cc2ccc(C)c(C)c2[nH]c1=O,-2%,-15%,16µM*,-3
COC(=O)c1ccc(-n2c(C)cc(C(=O)CCl)c2C)cc1,-3%,6.3µM*,-6%,-10
Nc1nc(-c2ccccc2)c(-c2ccc([N+](=O)[O-])cc2)s1,-9%,-23%,20µM*,-2
COc1cc(/C=C/C(=O)OCC(=O)N2c3ccccc3CC2C)cc(OC)c1OC (stereo not drawn),1%,10µM*,/,-10
COc1ccccc1COC(=O)N/C=C/c1ccco1,3%,3%,18µM*,-3
Cc1ccc(/C=N/NC(=O)c2ccc3ccccc3c2)s1,2%,4.5µM*,1%,-13
Cc1nnc2sc(SCc3ccccc3Cl)nn2c1=O,-2%,1%,7.1µM*,7
O=C(NCCN1C(=O)S/C(=C\c2ccccc2Cl)C1=O)C1=COCCO1,-3%,7.9µM*,/,-5
O=C(N/N=C/c1ccc([N+](=O)[O-])o1)c1ccc(O)cc1,1%,7.1µM*,0%,7
O=C(NCc1ccccn1)C1CCN(S(=O)(=O)c2cccs2)CC1,-6%,/,?,7
O=C(c1cc(-c2ccccn2)nc2ccc(Br)cc12)N1CCc2ccccc2C1,/,/,0%,5
CC(C)CC1C(=O)N(Cc2cn(CC3CCCCC3)nn2)CCS(=O)(=O)N1Cc1ccc(-c2cccc(C#N)c2)cc1 (stereo not drawn),3%,-23%,/,/
Cn1c(N)c(C(=O)CSc2nc3ccccc3[nH]2)c(=O)n(C)c1=O,-6%,1%,-1%,6
Cc1ccc(NC(=O)Cn2nnc(C(=O)NCCc3ccccc3)c2N)c(C)c1,1%,-3%,/,-107*
COc1ccc(/C=C/C(=O)c2ccc([N+](=O)[O-])o2)cc1OC,2%,2.5µM*,/,-26
NC(=O)C1CCN(c2nc(-c3ccc(Cl)cc3)cs2)CC1,/,/,/,-4
Cc1ccc(-n2c(SCC(=O)NCc3ccco3)nc3nc4c(cc3c2=O)COC(C)(C)C4)cc1,0%,3%,14µM*,-9
O=C(N/N=C/c1cc(O)ccc1Br)c1cccnc1,-2%,10µM*,-16%,5
Cc1ccc2cc(/C=N/NC(=O)c3ccc(F)cc3)c(Cl)nc2c1,-1%,1%,-12%,-10
Cn1c(=O)c2c(nc(CN3CCc4ccccc4C3)n2Cc2cccc(Cl)c2)n(C)c1=O,6%,7.9µM*,1%,-6
SMILES,TCR act,uPA surface inh,PKM2 act,TSHR antagonist
O=C(CS(=O)(=O)c1ccccc1)NCc1ccc(Cl)cc1,4%,?,-20%,-15
O=C(CN(C1CC1)S(=O)(=O)c1ccc(S(=O)(=O)N2CCCCCC2)cc1)Nc1ccccc1,2%,6%,4%,-8
COc1ccc(/C=C(\C#N)C(=O)N2COCC2(C)C)cc1,5%,2%,/,-75*
Cc1cc(C)c(NC(=O)Cn2nnc(C(=O)NCCc3ccccc3)c2N)c(C)c1,-7%,-7%,-2%,0
O=C(O)CNC(=O)C1(NC(=O)OCc2ccccc2)CCCC1,-4%,-6%,/,/
CC(SC(C)C(=O)NN=Cc1cccc(F)c1)C(=O)NN=Cc1cccc(F)c1 (stereo not drawn),0%,3%,/,/
COc1ccc(-n2c(NNC(C)=O)nc3sc4c(c3c2=O)CCCC4)cc1,/,7.9µM*,-5%,-6
O=c1c2ccccc2[nH]c(=S)n1Cc1cccnc1,-5%,-14%,25µM*,14
